This is part of a sample that, as a whole, favours compounds with a hit. Of some 83,000 tested, about 20% had one in any assay.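 Results are percent growth after 48 hours of single-concentration exposure. 100 means growth as in untreated cells, lower positive values show inhibition; negative values down to -100 show cell death.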 Calls of active or inactive are those of the source. The calls were made as follows: active = growth percent below 10; inactive = the rest.
Columns and labels:
Assay in all cases: NCI-60 one-dose screen, 48 h (100 = growth as untreated, 0 = no growth, -100 = all killed)
Conditions in all cases: 10 µM unless noted
NCI-H226 lung = test system: NCI-H226 lung
NCI-H322M lung = test system: NCI-H322M lung
HOP-62 NSCLC = test system: HOP-62 NSCLC
NCI-H460 lung = test system: NCI-H460 lung
HOP-92 NSCLC = test system: HOP-92 NSCLC
NCI-H522 lung = test system: NCI-H522 lung
A549/ATCC NSCLC = test system: A549/ATCC NSCLC
786-0 renal = test system: 786-0 renal
COLO 205 colon = test system: COLO 205 colon
DU-145 prostate = test system: DU-145 prostate

Measured: growth

OC1CCN(CCCOc2c3ccc(Cl)cc3nc3c2oc2ccc(Cl)cc23)CC1
active: NCI-H226 lung 2.57% | NCI-H460 lung -75.2% | HOP-92 NSCLC 9.66% | NCI-H522 lung 9.65% | A549/ATCC NSCLC -52.9% | 786-0 renal -99% | COLO 205 colon -11.1% | DU-145 prostate -97.5%
inactive: NCI-H322M lung 15% | HOP-62 NSCLC 41%

Cc1cc2nc3c4cc(Cl)ccc4n(CC(=O)NCCN(C)C)c3nc2cc1C
inactive: NCI-H226 lung 25.7% | NCI-H322M lung 83.7% | HOP-62 NSCLC 73.7% | HOP-92 NSCLC 57.1% | NCI-H522 lung 91.8% | A549/ATCC NSCLC 89.4% | COLO 205 colon 76.8% | DU-145 prostate 94.4%
active: NCI-H460 lung -69.9% | 786-0 renal -92.4%

C#C[C@]1(O)CC[C@H]2[C@@H]3CC=C4c5sc(-c6ccc(F)cn6)nc5CC[C@]4(C)[C@H]3CC[C@@]21C
inactive: NCI-H226 lung 55.8% | NCI-H322M lung 65.4% | HOP-62 NSCLC 24.6% | NCI-H460 lung 10.4% | HOP-92 NSCLC 49.2% | NCI-H522 lung 56.9% | A549/ATCC NSCLC 37.2% | COLO 205 colon 92.2% | DU-145 prostate 47.3%
active: 786-0 renal -62.5%

CC(C)(C)Nc1nc2c(OCCc3ccccc3)cccn2c1-c1ccc(Cl)cc1
inactive: NCI-H226 lung 12.4% | NCI-H322M lung 24.6% | HOP-62 NSCLC 32.4% | NCI-H460 lung 16% | A549/ATCC NSCLC 16% | 786-0 renal 26.9% | DU-145 prostate 48.2%
active: HOP-92 NSCLC -24.9% | NCI-H522 lung 3.18% | COLO 205 colon -3.99%

O=c1[nH]c2ccc(Cl)cc2cc1CSc1ccccc1Nc1nccc(-c2ccc(Cl)cc2)n1
inactive: NCI-H226 lung 115% | NCI-H322M lung 101% | HOP-62 NSCLC 101% | NCI-H460 lung 95.3% | HOP-92 NSCLC 87.6% | NCI-H522 lung 97.3% | A549/ATCC NSCLC 86.4% | 786-0 renal 93.6% | COLO 205 colon 116% | DU-145 prostate 94.5%

COc1cccc(COc2ccc(/C=C3/C(=O)Nc4cc(Cl)ccc43)cc2)c1
inactive: NCI-H226 lung 84.9% | NCI-H322M lung 83.9% | HOP-62 NSCLC 85.4% | NCI-H460 lung 103% | HOP-92 NSCLC 79.8% | NCI-H522 lung 84% | A549/ATCC NSCLC 92.4% | 786-0 renal 102% | COLO 205 colon 102% | DU-145 prostate 98.5%

Cn1ccnc1C(=O)/C=C/c1ccc(NC(=O)Nc2ccc(Cl)cc2)cc1
inactive: NCI-H226 lung 81.9% | NCI-H322M lung 95.1% | HOP-62 NSCLC 94.8% | NCI-H460 lung 59.6% | HOP-92 NSCLC 104% | NCI-H522 lung 78.2% | A549/ATCC NSCLC 86.8% | 786-0 renal 56.8% | COLO 205 colon 95.9% | DU-145 prostate 75.7%

Fc1ccc(-c2cc3nc(C(Cl)Cl)nc(-c4ccccc4)n3n2)cc1
active: NCI-H322M lung -33.9% | HOP-62 NSCLC -36.9% | NCI-H460 lung -69.1% | HOP-92 NSCLC -27.7% | A549/ATCC NSCLC -45.6% | 786-0 renal 5.34% | COLO 205 colon -72.5% | DU-145 prostate -33.8%
inactive: NCI-H226 lung 85.7% | NCI-H522 lung 42.4%

N#Cc1nc(-c2ccccc2)oc1S(=O)(=O)N1CCCCC1
active: NCI-H522 lung -62%
inactive: NCI-H226 lung 105% | NCI-H322M lung 104% | HOP-62 NSCLC 110% | NCI-H460 lung 110% | HOP-92 NSCLC 55.7% | A549/ATCC NSCLC 98.7% | 786-0 renal 24.7% | COLO 205 colon 44.1% | DU-145 prostate 41.6%

C#Cc1nc(C2=C(C)C(O)/C(=N/O)C2)cs1 (stereo not given)
inactive: NCI-H226 lung 107% | NCI-H322M lung 102% | HOP-62 NSCLC 111% | NCI-H460 lung 104% | HOP-92 NSCLC 41.8% | NCI-H522 lung 15.5% | A549/ATCC NSCLC 96.5% | COLO 205 colon 128% | DU-145 prostate 87%
active: 786-0 renal -92.2%

COc1ccc(/C=C2\SC(=Nc3cc(C)[nH]n3)NC2=O)cc1
inactive: NCI-H226 lung 86.8% | NCI-H322M lung 91.9% | HOP-62 NSCLC 85.2% | NCI-H460 lung 102% | HOP-92 NSCLC 68.5% | NCI-H522 lung 97.4% | A549/ATCC NSCLC 102% | 786-0 renal 99.8% | COLO 205 colon 90.8% | DU-145 prostate 101%

NS(=O)(=O)c1cccc(Nc2nc(SCC(=O)c3ccc([N+](=O)[O-])cc3)nc3ccccc23)c1
active: NCI-H226 lung -20.9%
inactive: NCI-H322M lung 82.7% | HOP-62 NSCLC 71.9% | NCI-H460 lung 36.3% | HOP-92 NSCLC 52% | NCI-H522 lung 19.3% | A549/ATCC NSCLC 70.6% | 786-0 renal 44.6% | COLO 205 colon 83.1% | DU-145 prostate 42.8%

COc1cc2cc(Oc3ccc(NC(=O)c4cccc(C(F)(F)F)c4)cc3)c(C)nc2cc1OCCN1CCCCC1
inactive: NCI-H226 lung 103% | NCI-H322M lung 69.2% | HOP-62 NSCLC 98.1% | HOP-92 NSCLC 43.7% | NCI-H522 lung 68.9% | A549/ATCC NSCLC 19.2% | 786-0 renal 55.4% | DU-145 prostate 59.4%
active: NCI-H460 lung -69.4% | COLO 205 colon -94.8%

Reference: PubChem BioAssay (NCI)
